# Measured values published in PubChem BioAssay AID463173 (ICCB-Longwood Screening Facility, Harvard Medical School, 2010).
# Screen size: about 52,000 compounds; about 4,300 (8.3%) were called active. No stated cut-off is given here; in the data, active means survival mostly below about 52% (no sharp cut-off); inactive means mostly above about 56%. For the sample, actives were picked, then their nearest neighbours and some compounds at random.
# Tested on: DeltatarO mutant
# Test: growth inhibition of S. aureus wild type versus tarO mutant, primary screen, teichoic acid synthesis inhibitors, RN4220, OD600 (AID 463173)
# Details: OD600, 18 h, hits give low values, screened at 18.75 µg/mL (by protocol)
row,Structure (SMILES),survival
1,CCN1/C(=C2/SC(=S)N(N)C2=O)Sc2ccccc21,77% (inactive)
2,Cc1nn(CCC(=O)NCc2ccc(Cl)cc2)c(=O)c2nn(-c3ccccc3)c(C)c12,0% (active)
3,COCCN(C(=O)c1ccccc1)c1nnc(-c2ccncc2)s1,94% (inactive)
4,O=C(/C=C/c1ccccc1)N1CCN(Cc2cc(=O)n3nc(-c4ccccc4)sc3n2)CC1,90% (inactive)
5,CCOc1ccc(CCNC(=O)c2ccc3c(c2)sc2nc(-c4ccc(F)cc4)cn23)cc1OCC,42% (active)
6,Cc1ccc(C(=O)N2CC(=O)Nc3ccc(Br)cc3C2c2ccc(F)cc2)cc1C (stereo not given),66% (inactive)
7,COc1ccc(OC)c(CCNC(=O)c2cc3c(s2)-c2c(C)cccc2OC3)c1,79% (inactive)
8,CC(=O)CSc1nnc2cc(C)c3cc(C)cc(C)c3n12,106% (inactive)
9,COc1ccc(NC(=O)C(C)Sc2nc(C)cc(=O)[nH]2)cc1 (stereo not given),101% (inactive)
10,Cc1cc(Nc2cccc(Cl)c2C)n2nc(Cc3ccccc3)nc2n1,49% (active)
11,COc1ccc(CCNC(=O)c2ccc3c(c2)nc2n3CCOC2)cc1OC,-2% (active)
12,COc1ccc(-c2cc(C(F)(F)F)nc(SCCC(=O)Nc3cccc(OC)c3)n2)cc1,69% (inactive)
13,CC(=O)c1ccc(NC(=O)c2ccc(-c3ccc(Cl)cc3)o2)cc1,92% (inactive)
14,COc1ccccc1-c1nc(SCC(=O)c2ccccc2)n[nH]1,53% (active)
15,Cc1cc(Br)ccc1NC(=O)c1coc(=O)c2ccccc12,90% (inactive)
16,Cn1nnc2c(NCc3ccccc3)ncnc21,32% (active)
17,Cc1ccc2c(c1)c(=O)c1ccccc1n2CCCC(=O)Nc1cc(Cl)ccc1C,113% (inactive)
18,Cn1c(SCc2ccccc2)nnc1C1CCCN1CC(=O)N1CCN(c2ccc(F)cc2)CC1 (stereo not given),70% (inactive)
19,COc1ccc(OC)c(NS(=O)(=O)c2ccc3[nH]c4c(c3c2)CCCCC4)c1,77% (inactive)
20,Cc1cccc(NC(=O)NCCOCCn2c(=O)oc3ccccc32)c1C,99% (inactive)
21,COc1cc2c(cc1OC)C(COc1ccc(F)cc1)N(C(=O)c1ccc(S(=O)(=O)N3CCCC3)cc1)CC2 (stereo not given),81% (inactive)
22,Cc1csc2nc(COC(=O)c3cccc(NC(=O)COc4ccc(Cl)cc4)c3)cc(=O)n12,94% (inactive)
23,COc1ccc(NC(=O)CCn2nc(-c3ccccc3OC)c3c(C)cc(C)nc32)cc1,70% (inactive)

row,Structure (SMILES),survival
1,CCCCOc1ccc(C(=O)NCCc2csc3nc(-c4ccccc4F)nn23)cc1,84% (inactive)
2,CC(=O)Nc1ccccc1-c1nc2ccccc2n(C(C)C(=O)Nc2cccc(C)c2C)c1=O (stereo not given),100% (inactive)
3,Cc1ccc(-c2cn3c(n2)sc2cc(C(=O)NCCCc4ccccc4)ccc23)c(C)c1,48% (inactive)
4,Cc1ccccc1CSc1nc2ccsc2c(=O)n1CCC(C)C,68% (inactive)
5,Cc1cc(C)cc(NC(=O)c2cc(C)nc3c2c(C)nn3-c2ccccc2)c1,-5% (active)
6,Cc1ccc(CN2CCCn3nc(C(=O)NCc4ccc(N(C)C)cc4)cc3C2=O)cc1,80% (inactive)
7,CCc1ccc(CNC(=O)c2c(C)oc3ncn(CC(C)C)c(=O)c23)cc1,88% (inactive)
8,Cc1cccn2cc(-c3cccc(NS(=O)(=O)c4ccc(Cl)c(Cl)c4)c3)nc12,101% (inactive)
9,Cn1cnc(S(=O)(=O)N2CCC(C(=O)Nc3ccc(C#N)cc3)CC2)c1,107% (inactive)
10,CCOC(=O)c1c(CN(C)C)oc2ccc(O)cc12,88% (inactive)
11,Cc1ccc(Cl)cc1N1CCN(C(=O)C2CCCN(Cc3nc(-c4cccc(Cl)c4)oc3C)C2)CC1 (stereo not given),66% (inactive)
12,COc1cccc(N2CCN(C(=O)c3cnc4c(-c5ccccc5)c(C)nn4c3C)CC2)c1,87% (inactive)
13,O=C(c1ccc(F)cc1F)N1CCC(c2nc(-c3ccc(S(=O)(=O)N4CCCC4)cc3)no2)CC1,97% (inactive)
14,COc1ccccc1N1CCN(CC(O)COc2ccc(Cl)c(C)c2)CC1 (stereo not given),59% (inactive)
15,Cc1c(C(=O)Nc2ccc(Br)cc2F)oc2ccc(S(=O)(=O)N3CCCCC3)cc12,78% (inactive)
16,COc1ccc(-n2ccnc(NCc3cccs3)c2=O)cc1OC,85% (inactive)
17,CCN(CC)S(=O)(=O)c1nnc(NC(=O)c2ccc(Br)cc2)s1,44% (active)
18,CCCc1nc2sc3c(c2c(=O)n1N)CCCC3,97% (inactive)
19,Cc1ccc(NS(=O)(=O)c2ccc3c(c2)CCCN3C(=O)C2CCC2)cc1Cl,107% (inactive)
20,CCN=C1S/C(=C\c2cn(CC(=O)NCCOC)c3ccccc23)C(=O)N1CC,95% (inactive)
21,Cc1ccc(/C=C/c2onc(C)c2S(=O)(=O)N2CCC(C(=O)NCc3ccc(OC(C)C)cc3)CC2)cc1,69% (inactive)
22,O=C(O)c1cc2nc3c(c(C(F)(F)F)n2n1)CCC3,89% (inactive)
23,CCOc1ccc(NC(=O)C(C)n2c(=O)cc(C)c3c(C)nn(-c4ccccc4)c32)cc1 (stereo not given),83% (inactive)

row,Structure (SMILES),survival
1,O=C(NCc1ccc(F)cc1)c1cnc(N2CCOCC2)c2ccccc12,95% (inactive)
2,CCCOc1ccc(C(=O)Nc2sc3c(c2C(=O)OCC)CCCCC3)cc1,24% (active)
3,Cc1cccc(NC2=CC(c3cccc(Br)c3)N(c3cccc(C)c3)C2=O)c1 (stereo not given),137% (inactive)
4,CCc1ccc(NC(=O)C(Cc2ccccc2)NS(=O)(=O)c2ccc3c(c2)c(=O)n(C)c(=O)n3C)cc1 (stereo not given),45% (active)
5,CCCCOc1ccc(S(=O)(=O)NCc2csc(-c3ccc(OC)cc3)n2)cc1,88% (inactive)
6,CCCC(=O)Nc1nc2ccc(S(C)(=O)=O)cc2s1,93% (inactive)
7,COc1cc(/C=C(\C#N)c2nc3ccc(C)cc3[nH]2)ccc1OC(C)C,46% (active)
8,CCOC(=O)CNC(=O)CC(c1cc(OC)c(OC)c(OC)c1)N1Cc2ccccc2C1=O (stereo not given),47% (active)
9,CC(C)c1ccc2oc(-c3cc(NC(=O)c4cccnc4)ccc3Cl)nc2c1,-2% (active)
10,CCOc1ccc(CN2C(=O)c3ccccc3Sc3ccc(C(=O)NCCc4ccccc4)cc32)cc1,58% (inactive)
11,CCOC(=O)c1c(NC(=O)COc2ccc(C(C)(C)C)cc2)sc2c1CCCC2,75% (inactive)
12,Cc1ccc(C)c(CN2C(=O)c3ccccc3S(=O)(=O)c3ccc(C(=O)Nc4ccccc4C(F)(F)F)cc32)c1,84% (inactive)
13,CNC(=O)CSc1nnc(NC(=O)Nc2ccccc2)s1,94% (inactive)
14,CC1OC(Nc2ccc(OC(F)(F)F)cc2)C(O)C(O)C1O (stereo not given),84% (inactive)
15,COc1ccc(-n2c(=O)c3c4c(sc3n(CC(=O)N3CCCCC3C)c2=O)CCC4)c(OC)c1 (stereo not given),87% (inactive)
16,O=C(CN1CCN(c2ccc(F)cc2)CC1)N1CCCC1,83% (inactive)
17,O=S(=O)(c1ccccc1)c1nc(-c2ccc(F)cc2)oc1NCc1ccccc1,67% (inactive)
18,Oc1ccccc1Nc1nc(-c2ccccc2)c2cc(Cl)ccc2n1,71% (inactive)
19,Cc1ccccc1-c1noc(-c2nnn(-c3ccccc3C)c2N)n1,94% (inactive)
20,COc1ccc(/C=C(\C#N)c2nc(-c3cc4ccccc4oc3=O)cs2)cc1OC,65% (inactive)
21,CCOc1ccc(Nc2sc(C(=O)c3ccc(F)cc3)c(N)c2S(=O)(=O)c2ccc(C)cc2)cc1,52% (active)
22,CCN(CC)CC(=O)Nc1ccc(-c2ccc(NC(=O)CN(CC)CC)cc2)cc1,113% (inactive)
23,CC1(C)CC2(CC(C)(C)NC(=O)N2)NC(=O)N1,89% (inactive)

row,Structure (SMILES),survival
1,COc1ccc(CNC(=O)C2CCN(S(=O)(=O)c3ccc4nc5c(c(C(=O)O)c4c3)CCCC5)CC2)cc1,99% (inactive)
2,COCCCNC(=O)c1ccc(Cn2c(=O)c3ccccc3n(Cc3ccc(Cl)cc3)c2=O)cc1,89% (inactive)
3,COC(=O)c1ccc(Cn2nnc3c(=O)[nH]c(C4CCCN(S(=O)(=O)c5cccc(Cl)c5)C4)nc32)cc1 (stereo not given),94% (inactive)
4,COc1cc(-c2nnc(SCC(=O)Oc3ccccc3Cl)o2)cc(OC)c1OC,84% (inactive)
5,COC(=O)Cn1c(SCCOc2ccccc2OC)nc2ccccc21,51% (inactive)
6,CCOC(=O)c1ccc(NC(=O)Nc2cccc(OCc3cc(=O)n4ccc(C)cc4n3)c2)cc1,68% (inactive)
7,CCOc1ccc(-n2c(=O)c3c(C)c(C)sc3n(CC(=O)N3CCC(C)CC3)c2=O)cc1,71% (inactive)
8,Cc1cccc(CNC(=O)c2ccc(Cn3c(SCc4ccccc4)nc4cccnc43)cc2)c1,92% (inactive)
9,Cc1ccc(OCC(O)Cn2c(=N)n(CCN3CCCCC3)c3ccccc32)cc1 (stereo not given),36% (active)
10,CCN1/C(=C2\C(=O)N(c3ccc(Cl)cc3)N=C2C)C=Cc2ccccc21,68% (inactive)
11,CCOC(=O)c1ccc(NC(=O)c2nsc3ccccc23)cc1,60% (inactive)
12,Cc1cccc(-c2nc3c4ccccc4nc(NCc4ccc(Cl)cc4)n3n2)c1,44% (active)
13,CC(C)Nc1c(-c2ccccc2)nc2ccccn12,105% (inactive)
14,O=C(Cn1c(SCCOc2ccccc2)nc2ccccc21)N1CCOCC1,47% (inactive)
15,CCCCOC(=O)c1ccc(NC(=O)c2cc(=O)c3ccccc3o2)cc1,57% (inactive)
16,COc1cc2c(-c3ccccc3C)nc3c(c(C)nn3-c3ccccc3)c2cc1OC,35% (active)
17,CCN(CC)c1cc(C)c2cc(NC(=O)c3ccc(OC)c(OC)c3)ccc2n1,35% (active)
18,CN(C(=O)c1ccc2c(c1)N(Cc1cccc(Cl)c1)C(=O)c1ccccc1S2=O)C1CCCCC1 (stereo not given),101% (inactive)
19,Cc1ccccc1NC(=O)c1c(C)oc2ccc(O)c(CN3CCCCCC3)c12,107% (inactive)
20,CCOC(=O)c1c(NC(=O)c2cc(=O)c3ccc(C)cc3o2)sc(C)c1C,100% (inactive)
21,COc1cccc(NC(=O)Cn2c(=O)n(-c3cccc(OC)c3)c(=O)c3sc4ccccc4c32)c1,65% (inactive)
